# Screening data: PubChem BioAssay, several laboratories
# Compounds with a hit are over-represented: about 9.6% of the library has one in this group of screens.
# HCT116 PTEN-null: suppresses growth of cells with PTEN deletion; HCT116 PTEN-null viability, CellTiter-Glo, 60 h; stronger effect = lower value; viability, % at 10 µM; 140,000 tested, 1.2% active;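 active = viability at or below a set limit, 4 SD under the median of all tested compounds, cut at about 3.7% in these data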;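 note: PTEN knockout HCT116 line with beta catenin targeted HCT116 as companion control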
# Autophagy mod: alters autophagy in cells | MEF GFP-LC3 puncta imaging; test concentration mostly 10 µM | calls only at 10 µM (by protocol) | AID 463193 | 190,000 tested, 0.98% active;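 active = percentage of spot-positive cells more than 3 SD above its plate mean, without a fluorescence outlier flag or 80% toxicity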;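 note: spot-positive cell cutoff set from DMSO-treated cells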
# L major viab: inhibitors of Leishmania major promastigote growth. Leishmania major promastigotes, resazurin fluorescence viability. inhibition, % at 10 µM. 200,000 tested, 9% active; in the data active = inhibition above about 50%;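 note: promastigotes grown with compound for 44 hours at 28 °C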
# INS promoter inh: TRM-6 insulin promoter activity inhibition; TRM-6 cells (human fetal islet line), insulin promoter-eGFP reporter, imaging; reporter expression induced with tamoxifen; inhibition, % at 2 µM; 130,000 tested, 0.9% active; AID 1273;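 active = inhibition above the mean plus 3 SD, with well images judged a real hit on visual review, cut at about 60% in these data, passing the limit was not always enough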
# Insulin prom up: MIN6 insulin promoter up-regulation. MIN6 insulin promoter-GFP reporter, high-content imaging; stronger effect = higher value. AID 1625. z-score at 5 µM. 190,000 tested, 0.3% active;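 active = z-score above 3 at 5 µM with at least 500 cells counted in the well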
# bCat KO growth: beta-catenin-lacking colon tumor cell growth suppression | 140,000 tested, 1.5% active | HCT116 beta-catenin knockout viability, CellTiter-Glo, 60 h; stronger effect = lower value | viability, % at 10 µM | AID 818;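 active = viability at or under a set limit, the compound median less 4 SD, cut at about 6% in these data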;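 note: 0% = Hyamine 1622 control at 20 µM and 100% = untreated cell control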
# * marks the source's active call; other numbers are inactive results; i = inactive; ? = inconclusive; . = no result shown; + = active, no number.
SMILES,HCT116 PTEN-null,Autophagy mod,L major viab,INS promoter inh,Insulin prom up,bCat KO growth
COc1cc2[nH]c(=S)nc(NCCc3ccc(C)cc3)c2cc1OC,.,i,97*,20,-1.1,.
O=C(Nc1ccc([N+](=O)[O-])cn1)C1CC2CCC1C2 (centres undefined),80,i,-4,69*,0.13,71
Cc1ccc(Cl)cc1Nc1nc(-c2sc(NC(=O)C(C)(C)C)nc2C)cs1,80,i,97*,.,-1.4,77
CC/C(=N\NC(=O)c1ccc2c(c1)OCO2)C12CC3CC(CC(C3)C1)C2,80,i,99*,33,0.21,92
COc1ccc(/C=N/NC(=O)COc2cccc3cccnc23)cc1OC,.,i,-2,.,-1,.
Cc1ccccc1Cn1cccc1/C=C1/C(=N)N2C=CSC2=NC1=O,84,i,10,.,0.17,80
CCOC(=O)N1CCN(C(=O)CN(C2CCCCC2)S(=O)(=O)c2ccc(C)cc2)CC1,89,i,34,4,0.57,93
CCCCNC(=O)CCn1c(=O)c2ccccc2n(Cc2ccc(Cl)cc2)c1=O,11,i,57*,-34,-0.6,23
Cc1ccc(-n2c(=O)[nH]c3c(C(N)=O)nc(CC(C)C)nc32)cc1,93,i,70*,93*,0.12,81
CCOC(=O)c1oc2ccc(S(=O)(=O)n3nc(-c4ccc(C)cc4)cc3N)cc2c1C,87,i,91*,.,-0.4,77
CC1CN(C2=CC(=O)CCC2)CC(C)O1 (centres undefined),.,i,-5,-8,-0.35,.
CC(=O)CCc1c(C)[nH]c2ccccc2c1=O,104,i,6,-28,-0.12,94
FC(F)(F)c1ccc(C2[C@H]3CN(Cc4ccc(-c5ccccc5)cc4)[C@H](c4ccccc4)C34CC2(c2cccnc2)C4)cc1 (some centres undefined),.,.,.,.,-0.12,.
CCCOC(=O)C[N+](C)(C)CCOC1CC2CCC1(C)C2(C)C (centres undefined),.,.,.,.,-0.75,.
Cc1ccc(C(=O)N/C(=C/c2cccc([N+](=O)[O-])c2)C(=O)NC(C)C)cc1,94,i,-3,.,-0.15,96
COc1cccc(-c2csc(N3CCN(C(=S)Nc4cccc(Cl)c4)CC3)n2)c1,68,i,33,.,-0.68,83
CCCn1c(/N=C/c2ccc3c(c2)OCO3)nc2ccccc21,88,i,39,-16,0.24,87
CCOC(=O)C1(Cc2cccc(OC)c2)CCN(Cc2ccc(OC)c(O)c2)CC1,.,i,85*,.,.,.
O=C(NCc1ccco1)N1c2ccccc2Sc2ccccc21,96,i,62*,-29,0.11,90
CCOC(=O)c1cccc(NC(=O)CSc2nnc(C3CCCCC3)n2C)c1,108,i,12,-43,0.67,96
Cc1ccc(-c2nc3ccccc3s2)cc1NC(=S)NC(=O)/C=C/c1ccco1,7,i,-2,9,-0.26,7
CCn1nnnc1-c1ccc(OC)c(S(=O)(=O)NCc2ccccc2)c1,93,i,-4,-25,2.2,89
Cc1cc(C)c2c(N=NN3CCOCC3)[nH]nc2n1,96,i,-11,.,-0.44,108
CCOc1cc(/C=N/NC(=O)CN2CCCCC2)ccc1OCc1ccc(Cl)cc1,93,i,99*,-43,-0.21,95
Cc1ccc(C)c2nc3sc(C(=O)N4CCCc5ccccc54)c(N)c3cc12,76,+,-2,10,.,64
SMILES,HCT116 PTEN-null,Autophagy mod,L major viab,INS promoter inh,Insulin prom up,bCat KO growth
O=[N+]([O-])c1ccc(N2CCCC2)cc1NC(c1ccccc1)c1ccccc1,67,i,20,0,?,67
COCC1CCN(Cc2nc(COc3ccccc3)no2)C1 (centres undefined),.,i,-6,.,0.2,.
O=C(CSc1nc2ccc(Cl)cc2o1)NCc1ccc2c(c1)OCO2,74,i,0,3,4*,85
COc1cc(NC(=O)c2ccco2)c(C(=O)OCC(=O)c2c[nH]c3ccccc23)cc1OC,66,i,55*,14,-0.45,61
COc1cc(/C=N/OCC(=O)Nc2cc(C)on2)ccc1OCc1ccccc1,81,i,64*,4,-0.58,94
Cc1cc(C)c2c(N)c(C(=O)C(C)(C)C)sc2n1,.,i,97*,.,-1.6,.
CCCn1nc(-c2ccccc2)c2nc3ccccc3nc21,70,+,-3,.,2.9,75
CN1CCN(C(=O)C2=C[C@@H](c3csc4ccccc34)C[C@@H](OCc3ccc(CO)cc3)O2)CC1,.,i,90*,.,0.23,.
COc1ccc(NC(=O)CSc2c3c(nc4ccccc24)CCCC3)c(OC)c1,11,i,35,-7,.,5.9*
CCOc1ccc(-c2nnc(-c3cccnc3)o2)cc1OCC,98,i,31,64,0.01,92
CCOC(=O)N1CCC(N2Cc3cccc(C(=O)NCc4ccc(OC)cc4)c3C2=O)CC1,91,i,70*,17,0.48,89
CCCn1c(=N)n(CC(=O)c2ccco2)c2ccccc21,98,i,14,55,0.58,86
COc1c(C)cc(Br)cc1C(=O)Nc1ccc(Cc2ccncc2)cc1,.,+,96*,.,0.71,.
CCCCOc1ccc(C(=O)N/C(=C\c2ccc(OC)cc2)C(=O)OCc2ccco2)cc1,71,i,96*,.,-1.4,88
COc1cc(-c2nc(-c3ccc(NC(=O)c4ccc5c(c4)OCO5)cc3)no2)cc(OC)c1OC,88,+,4,31,-0.11,87
CCC/C(=N/NC(=O)c1cccc(Cl)c1)c1ccccc1,89,i,31,-33,0.22,95
c1ccc(Nc2c3c(nc4ccccc24)CCC3)cc1,.,i,76*,.,-1.6,.
COc1ccc(C2SCCN2C(=S)Nc2cccc(C(F)(F)F)c2)cc1 (centres undefined),67,i,96*,-122,0.01,78
O=C(CN1CCN(Cc2ccccc2)CC1)N=Nc1c(O)[nH]c2ccccc12,76,i,96*,31,-0.15,81
COCC(C)OC(=O)C(C#N)c1nc2ccccc2nc1N1CCN(Cc2ccccc2)CC1 (centres undefined),62,i,67*,-11,-0.36,77
CCC(CC)C(=O)N1c2ccc(F)cc2CCC1C (centres undefined),90,i,-2,.,-0.24,96
COC(=O)c1ccc(NC2c3ncccc3C(=O)N2Cc2cccs2)cc1 (centres undefined),.,i,0,29,0.49,.
CC(=O)N=Cc1c(C)c(C#N)c(=O)n(C)c1O,.,i,-5,.,0.11,.
COC(=O)CCC(=O)Nc1cc(S(=O)(=O)Nc2ccc(Cl)cc2)ccc1N1CCOCC1,97,i,-4,-103,0.9,92
Cc1ccc(N=c2c([N+](=O)[O-])nn(-c3ccc(Cl)cc3)n2O)cc1C,.,i,27,.,1.4,.
COc1cc(CCCN2C(N)=NC[C@@H]2c2ccccc2)cc(OC)c1OC,.,.,.,.,0.29,.
